The target in assay [1] is Bile acid receptor (Homo sapiens) (UniProt Q96RI1). Kind of assay: OT_FXR_FXRSRC1_1440: Odyssey Thera (OT) 24-hour HEK293T Protein-Complementation Assay for Farnesoid X receptor/SRC-1 Co-activator (AID 2283384). In outline: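 Cell-based binding reporter: interaction of FXR with SRC-1 brings reporter fragments together, giving a fluorescence signal read 24 h after dosing of HEK293T cells.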

Assay [2] addresses Retinoic acid receptor RXR-alpha (Homo sapiens) (UniProt P19793). Kind of assay: OT_NURR1_NURR1RXRa_0480: Odyssey Thera (OT) 8-hour HEK293T Protein Complementation Assay for Nurr1/retinoid X receptor (RXR) (AID 2283385). In outline: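 Compounds are applied to HEK293T cells carrying Nurr1 and RXRα linked to reporter fragments. After 8 h, fluorescence intensity reports heterodimer formation, with DMSO as baseline.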

The target is the same in assay [3]. As to the kind of experiment: OT_NURR1_NURR1RXRa_1440: Odyssey Thera (OT) 24-hour HEK293T Protein Complementation Assay for Nurr1/retinoid X receptor (RXR) (AID 2283386). In outline:
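Measured as fluorescence from a reconstituted split reporter, this 24 h HEK293T complementation assay scores compound-induced gain of Nurr1/RXRα association relative to DMSO.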

The target in assay [4] is Peroxisome proliferator-activated receptor gamma (Homo sapiens) (UniProt P37231). As to the kind of experiment: OT_PPARg_PPARgSRC1_0480: Odyssey Thera (OT) 8-hour Protein-Complementation Assay for Peroxisome Proliferator-activated Receptor Gamma / SRC-1 Co-activator (AID 2283387).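 Also: nuclear to cytoplasmic split Venus YFP fluorescence ratio reporting PPARg SRC-1 interaction.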 In short, it runs like this: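 Read-out: 488 nm N/C fluorescence ratio from complemented Venus YFP fragments, ≥350 cells per image, gain-of-signal fitted against DMSO baseline. Fusions of PPARg/SRC-1 with IFP1/IFP2 expressed transiently in HEK293T; compounds applied 8 h.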

Assay [5] shares this target. As to the kind of experiment: OT_PPARg_PPARgSRC1_1440: Odyssey Thera (OT) 24-hour Protein-Complementation Assay for Peroxisome Proliferator-activated Receptor Gamma/ SRC-1 Co-activator (AID 2283388).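 Also: nuclear to cytoplasmic ratio of reconstituted Venus YFP fluorescence in fixed imaged cells.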 In outline:
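Readout: nuclear-to-cytoplasmic 488 nm fluorescence ratio, ≥350 cells per image, 8 images per well, after 24 h compound exposure of HEK293T expressing PPARg/SRC-1 split-YFP fusions. Activity fitted in positive direction against DMSO.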

Assay [6] can be described thus: CEETOX_H295R_11DCORT: CeeTox H295R High-throughput Steroidogenesis Assay for 11-Deoxycortisol (11DCORT) (AID 2283432; active = hit-call score of the fitted dose curve at least 0.9, where 1 is the maximum; inactive = score below 0.9;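 also: human adrenal H295R cells prestimulated with 10 µM forskolin for 48 h; 11-deoxycortisol secreted into the medium measured by LC-MS/MS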). The following applies: actives raise or lower the signal. In outline:
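H295R cells; 10 uM forskolin prestim 48 h; compound in 0.1% DMSO 48 h; media extracted with MTBE; 11-deoxycortisol by LC-MS/MS, 7-point standard curve; gain/loss vs DMSO baseline; viability by MTT in same wells.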

Assay [7] is described as follows: CEETOX_H295R_ANDR: CeeTox H295R High-throughput Steroidogenesis Assay for Androstenedione (ANDR) (AID 2283436; active = hit-call score of the fitted dose curve at least 0.9, where 1 is the maximum; inactive = score below 0.9). The following applies: actives raise or lower the signal. In outline: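 H295R human adrenal cells (passages ≤10) were exposed to test chemicals for 48 h; androstenedione in medium was MTBE-extracted and quantified by HPLC-MS/MS against a 7-point standard curve. Bidirectional fitting used DMSO as baseline.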

Assay [8] is described as follows: CEETOX_H295R_CORTIC: CeeTox H295R High-throughput Steroidogenesis Assay for Corticosterone (CORTIC) (AID 2283437; active = hit-call score of the fitted dose curve at least 0.9, where 1 is the maximum; inactive = score below 0.9;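 also: corticosterone secreted into medium quantified by mass spectrometry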). The following applies: actives raise or lower the signal. In outline: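 H295R cells were prestimulated 48 h with 10 uM forskolin, then exposed 48 h to test chemical in 0.1% DMSO. Medium corticosterone was MTBE-extracted and quantified by HPLC-MS/MS; bidirectional fit versus DMSO baseline.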

Assay [9] in a line: CEETOX_H295R_CORTISOL: CeeTox H295R High-throughput Steroidogenesis Assay for Cortisol (AID 2283438; active = hit-call score of the fitted dose curve at least 0.9, where 1 is the maximum; inactive = score below 0.9;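 also: cortisol secreted into medium quantified by LC-MS/MS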). The following applies: actives raise or lower the signal. In short, it runs like this:
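Human adrenocortical H295R cells (passage ≤10) received test chemicals for 48 h after forskolin priming. Secreted cortisol was measured by LC-MS/MS.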

The nature of assay [10]: CEETOX_H295R_DOC: CeeTox H295R High-throughput Steroidogenesis Assay for DOC (AID 2283439; active = hit-call score of the fitted dose curve at least 0.9, where 1 is the maximum; inactive = score below 0.9). The following applies: actives raise or lower the signal. In outline:
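Secreted DOC was quantified from H295R media by HPLC-MS/MS after 48 h chemical exposure following 48 h forskolin (10 uM) prestimulation. Values were fitted in both directions relative to DMSO, the negative control and baseline.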

A short description of assay [11]: CEETOX_H295R_PROG: CeeTox H295R High-throughput Steroidogenesis Assay for Progesterone (PROG) (AID 2283442; active = hit-call score of the fitted dose curve at least 0.9, where 1 is the maximum; inactive = score below 0.9;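 also: human H295R adrenal cells primed with 10 µM forskolin before dosing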). The note with it: actives raise or lower the signal. In outline:
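Progesterone read-out: HPLC-MS/MS on MTBE extracts of conditioned medium after 48 h chemical exposure of forskolin-primed (10 uM, 48 h) H295R cells. Gain or loss of signal was fitted relative to DMSO baseline.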

Read-out in assay [12]: Tumor necrosis factor receptor superfamily member 6 (Homo sapiens) (UniProt P25445)
As to the kind of experiment: LTEA_HepaRG_FAS: Life Technologies and Expression Analysis (LTEA) Assay for Fas cell surface death receptor (FAS) using HepaRG (AID 2283447; active = hit-call score of the fitted dose curve at least 0.9, where 1 is the maximum; inactive = score below 0.9). The following applies: mRNA level, 48 h; actives raise or lower the signal. In short, it runs like this:
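Differentiated human HepaRG cells, pre-cultured 48 h, were exposed in duplicate for 48 h to 8-point half-log concentrations (top 100 uM, 0.5% DMSO) in serum-free induction medium; FAS mRNA measured by qRT-PCR, normalized to ACTB/GAPDH/POLR2A, bidirectional fit versus DMSO.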

Read-out in assay [13]: Fatty acid synthase (Homo sapiens) (UniProt P49327)
As to the kind of experiment: LTEA_HepaRG_FASN: Life Technologies and Expression Analysis (LTEA) Assay for Fatty Acid Synthase (FASN) using HepaRG (AID 2283448; active = hit-call score of the fitted dose curve at least 0.9, where 1 is the maximum; inactive = score below 0.9). The note with it: mRNA level, 48 h; actives raise or lower the signal. In short, it runs like this:
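Transcript-level assay: HepaRG liver cells are treated for 48 h across an eight-point range topping at 100 uM, and FASN mRNA, normalized to three housekeeping genes, is compared with DMSO controls in both directions.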

Read-out in assay [14]: Cyclin D2 (CCND2), CCND2 (gene 894)
Kind of assay: LTEA_HepaRG_CCND2: Life Technologies and Expression Analysis (LTEA) Assay for Cyclin D2 (CCND2) using HepaRG (AID 2283449; active = hit-call score of the fitted dose curve at least 0.9, where 1 is the maximum; inactive = score below 0.9;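 also: CCND2 transcript measured by TaqMan qRT-PCR and normalised to three housekeeping genes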). The note with it: mRNA level, 48 h; actives raise or lower the signal. In short, it runs like this: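 Differentiated human HepaRG cells were exposed for 48 h in serum-free induction medium to eight half-log concentrations topping at 100 uM (0.5% DMSO vehicle). CCND2 mRNA was quantified by TaqMan qRT-PCR, normalised to ACTB, GAPDH and POLR2A, and fitted bidirectionally against DMSO.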

Read-out in assay [15]: Cyclin Dependent Kinase Inhibitor 1A (CDKN1A), CDKN1A (gene 1026)
As to the kind of experiment: LTEA_HepaRG_CDKN1A: Life Technologies and Expression Analysis (LTEA) Assay for Cyclin Dependent Kinase Inhibitor 1A (CDKN1A) using HepaRG (AID 2283450; active = hit-call score of the fitted dose curve at least 0.9, where 1 is the maximum; inactive = score below 0.9). The following applies: mRNA level, 48 h; actives raise or lower the signal. In short, it runs like this:
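HepaRG, 48 h dosing, 8-pt half-log series from 100 uM top, 0.5% DMSO vehicle, duplicates. Readout: TaqMan qRT-PCR of CDKN1A transcript, housekeeping-normalized (ACTB, GAPDH, POLR2A). Up/down curve fit relative to DMSO.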

Read-out in assay [16]: catalase (CAT), CAT (gene 847)
As to the kind of experiment: LTEA_HepaRG_CAT: Life Technologies and Expression Analysis (LTEA) Assay for catalase (CAT) using HepaRG (AID 2283452; active = hit-call score of the fitted dose curve at least 0.9, where 1 is the maximum; inactive = score below 0.9). The following applies: mRNA level, 48 h; actives raise or lower the signal. In short, it runs like this: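 Differentiated HepaRG cells in serum-free induction medium were dosed 48 h in duplicate, eight half-log concentrations from 100 uM in 0.5% DMSO. Transcript measured by TaqMan qRT-PCR, normalised to ACTB/GAPDH/POLR2A, fitted bidirectionally against DMSO.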

Read-out in assay [17]: flavin-containing dimethylaniline monooxygenases 3 (FMO3), FMO3 (gene 2328)
Kind of assay: LTEA_HepaRG_FMO3: Life Technologies and Expression Analysis (LTEA) Assay for flavin-containing dimethylaniline monooxygenases 3 (FMO3) using HepaRG (AID 2283453; active = hit-call score of the fitted dose curve at least 0.9, where 1 is the maximum; inactive = score below 0.9;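 as to AC50: FMO3 transcript by TaqMan qRT-PCR normalized to ACTB GAPDH and POLR2A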). The note with it: mRNA level, 48 h; actives raise or lower the signal. In outline: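 HepaRG, 48 h exposure, 8-pt half-log series from 100 uM, 0.5% DMSO vehicle, duplicates; FMO3 transcript by Fluidigm TaqMan qRT-PCR, housekeeping-normalized; gain/loss fit vs DMSO.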

Read-out in assay [18]: Cytochrome P450 (CYP1A1), CYP1A1 (gene 1543)
As to the kind of experiment: LTEA_HepaRG_CYP1A1: Life Technologies and Expression Analysis (LTEA) Assay for Cytochrome P450 (CYP1A1) using HepaRG (AID 2283454; active = hit-call score of the fitted dose curve at least 0.9, where 1 is the maximum; inactive = score below 0.9). The following applies: mRNA level, 48 h; actives raise or lower the signal. In short, it runs like this:
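qRT-PCR read-out: CYP1A1 transcript normalized to three housekeeping genes, fitted bidirectionally against 0.5% DMSO vehicle baseline. Human HepaRG cells, 48 h chemical exposure, 8-point half-log series topping at 100 uM.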

Read-out in assay [19]: CFLAR gene, CFLAR (gene 8837)
As to the kind of experiment: LTEA_HepaRG_CFLAR: Life Technologies and Expression Analysis (LTEA) Assay for CFLAR gene using HepaRG (AID 2283455; active = hit-call score of the fitted dose curve at least 0.9, where 1 is the maximum; inactive = score below 0.9). The following applies: mRNA level, 48 h; actives raise or lower the signal. In outline:
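HepaRG cells were plated for 48 h, switched to serum-free induction medium, then exposed in duplicate for 48 h to 8 concentrations (top 100 uM, half-log steps, 0.5% DMSO). CFLAR mRNA was measured by qRT-PCR, normalized to ACTB, GAPDH and POLR2A.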

Read-out in assay [20]: Cyclin D1 (CCND1), CCND1 (gene 595)
As to the kind of experiment: LTEA_HepaRG_CCND1: Life Technologies and Expression Analysis (LTEA) Assay for Cyclin D1 (CCND1) using HepaRG (AID 2283451; active = hit-call score of the fitted dose curve at least 0.9, where 1 is the maximum; inactive = score below 0.9). The following applies: mRNA level, 48 h; actives raise or lower the signal. In outline:
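qRT-PCR (Fluidigm 96.96 array) read-out of transcript level, housekeeping-normalized (ACTB/GAPDH/POLR2A). HepaRG cells, 48 h chemical exposure, 8-point half-log series from 100 uM, 0.5% DMSO vehicle; gain or loss relative to DMSO baseline.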

Usually AC50 stands for the concentration giving half of the maximal activity seen.

Where “and” joins values, the source holds several entries; their conditions need not be identical. Equal entries are not always repeated. Records with an inconclusive call do not appear. The source holds several records for some structures; these can differ, active in one and inactive in another. Calls of active or inactive are those of the source. The calls were made as follows, unless noted: active = hit-call score of the fitted dose curve at least 0.9, where 1 is the maximum; inconclusive = response in the unintended direction; inactive = score below 0.9.

Sequence of Retinoic acid receptor RXR-alpha (Homo sapiens) (P19793 whole entry, looked up, the tested form may be a part): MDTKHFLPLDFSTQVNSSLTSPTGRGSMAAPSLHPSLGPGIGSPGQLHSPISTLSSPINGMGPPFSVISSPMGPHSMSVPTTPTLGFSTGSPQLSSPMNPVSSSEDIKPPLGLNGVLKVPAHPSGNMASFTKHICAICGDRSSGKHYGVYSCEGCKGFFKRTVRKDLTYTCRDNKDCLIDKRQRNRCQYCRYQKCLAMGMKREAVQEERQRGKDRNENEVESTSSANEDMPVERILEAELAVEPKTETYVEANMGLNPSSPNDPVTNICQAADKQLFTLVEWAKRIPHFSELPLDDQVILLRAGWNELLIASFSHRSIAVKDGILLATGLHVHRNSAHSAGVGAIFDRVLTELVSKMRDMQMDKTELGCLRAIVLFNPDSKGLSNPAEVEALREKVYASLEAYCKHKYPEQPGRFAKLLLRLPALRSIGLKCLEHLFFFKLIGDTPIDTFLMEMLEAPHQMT
Sequence of Bile acid receptor (Homo sapiens) (Q96RI1 whole entry, looked up, the tested form may be a part): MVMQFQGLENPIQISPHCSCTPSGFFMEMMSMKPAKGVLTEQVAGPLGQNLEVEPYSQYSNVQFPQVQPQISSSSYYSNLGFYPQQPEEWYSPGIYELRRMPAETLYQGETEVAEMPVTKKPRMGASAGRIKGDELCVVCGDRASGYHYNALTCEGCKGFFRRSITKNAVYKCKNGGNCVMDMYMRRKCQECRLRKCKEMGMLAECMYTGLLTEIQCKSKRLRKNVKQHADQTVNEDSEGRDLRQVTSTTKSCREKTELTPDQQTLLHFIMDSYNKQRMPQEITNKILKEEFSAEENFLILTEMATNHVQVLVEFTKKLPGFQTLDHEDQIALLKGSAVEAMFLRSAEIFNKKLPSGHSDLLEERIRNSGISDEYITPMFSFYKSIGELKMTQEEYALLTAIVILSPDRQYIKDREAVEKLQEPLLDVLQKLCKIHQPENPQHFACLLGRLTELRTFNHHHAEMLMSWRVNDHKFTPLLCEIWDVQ
Sequence of Fatty acid synthase (Homo sapiens) (P49327 whole entry, looked up): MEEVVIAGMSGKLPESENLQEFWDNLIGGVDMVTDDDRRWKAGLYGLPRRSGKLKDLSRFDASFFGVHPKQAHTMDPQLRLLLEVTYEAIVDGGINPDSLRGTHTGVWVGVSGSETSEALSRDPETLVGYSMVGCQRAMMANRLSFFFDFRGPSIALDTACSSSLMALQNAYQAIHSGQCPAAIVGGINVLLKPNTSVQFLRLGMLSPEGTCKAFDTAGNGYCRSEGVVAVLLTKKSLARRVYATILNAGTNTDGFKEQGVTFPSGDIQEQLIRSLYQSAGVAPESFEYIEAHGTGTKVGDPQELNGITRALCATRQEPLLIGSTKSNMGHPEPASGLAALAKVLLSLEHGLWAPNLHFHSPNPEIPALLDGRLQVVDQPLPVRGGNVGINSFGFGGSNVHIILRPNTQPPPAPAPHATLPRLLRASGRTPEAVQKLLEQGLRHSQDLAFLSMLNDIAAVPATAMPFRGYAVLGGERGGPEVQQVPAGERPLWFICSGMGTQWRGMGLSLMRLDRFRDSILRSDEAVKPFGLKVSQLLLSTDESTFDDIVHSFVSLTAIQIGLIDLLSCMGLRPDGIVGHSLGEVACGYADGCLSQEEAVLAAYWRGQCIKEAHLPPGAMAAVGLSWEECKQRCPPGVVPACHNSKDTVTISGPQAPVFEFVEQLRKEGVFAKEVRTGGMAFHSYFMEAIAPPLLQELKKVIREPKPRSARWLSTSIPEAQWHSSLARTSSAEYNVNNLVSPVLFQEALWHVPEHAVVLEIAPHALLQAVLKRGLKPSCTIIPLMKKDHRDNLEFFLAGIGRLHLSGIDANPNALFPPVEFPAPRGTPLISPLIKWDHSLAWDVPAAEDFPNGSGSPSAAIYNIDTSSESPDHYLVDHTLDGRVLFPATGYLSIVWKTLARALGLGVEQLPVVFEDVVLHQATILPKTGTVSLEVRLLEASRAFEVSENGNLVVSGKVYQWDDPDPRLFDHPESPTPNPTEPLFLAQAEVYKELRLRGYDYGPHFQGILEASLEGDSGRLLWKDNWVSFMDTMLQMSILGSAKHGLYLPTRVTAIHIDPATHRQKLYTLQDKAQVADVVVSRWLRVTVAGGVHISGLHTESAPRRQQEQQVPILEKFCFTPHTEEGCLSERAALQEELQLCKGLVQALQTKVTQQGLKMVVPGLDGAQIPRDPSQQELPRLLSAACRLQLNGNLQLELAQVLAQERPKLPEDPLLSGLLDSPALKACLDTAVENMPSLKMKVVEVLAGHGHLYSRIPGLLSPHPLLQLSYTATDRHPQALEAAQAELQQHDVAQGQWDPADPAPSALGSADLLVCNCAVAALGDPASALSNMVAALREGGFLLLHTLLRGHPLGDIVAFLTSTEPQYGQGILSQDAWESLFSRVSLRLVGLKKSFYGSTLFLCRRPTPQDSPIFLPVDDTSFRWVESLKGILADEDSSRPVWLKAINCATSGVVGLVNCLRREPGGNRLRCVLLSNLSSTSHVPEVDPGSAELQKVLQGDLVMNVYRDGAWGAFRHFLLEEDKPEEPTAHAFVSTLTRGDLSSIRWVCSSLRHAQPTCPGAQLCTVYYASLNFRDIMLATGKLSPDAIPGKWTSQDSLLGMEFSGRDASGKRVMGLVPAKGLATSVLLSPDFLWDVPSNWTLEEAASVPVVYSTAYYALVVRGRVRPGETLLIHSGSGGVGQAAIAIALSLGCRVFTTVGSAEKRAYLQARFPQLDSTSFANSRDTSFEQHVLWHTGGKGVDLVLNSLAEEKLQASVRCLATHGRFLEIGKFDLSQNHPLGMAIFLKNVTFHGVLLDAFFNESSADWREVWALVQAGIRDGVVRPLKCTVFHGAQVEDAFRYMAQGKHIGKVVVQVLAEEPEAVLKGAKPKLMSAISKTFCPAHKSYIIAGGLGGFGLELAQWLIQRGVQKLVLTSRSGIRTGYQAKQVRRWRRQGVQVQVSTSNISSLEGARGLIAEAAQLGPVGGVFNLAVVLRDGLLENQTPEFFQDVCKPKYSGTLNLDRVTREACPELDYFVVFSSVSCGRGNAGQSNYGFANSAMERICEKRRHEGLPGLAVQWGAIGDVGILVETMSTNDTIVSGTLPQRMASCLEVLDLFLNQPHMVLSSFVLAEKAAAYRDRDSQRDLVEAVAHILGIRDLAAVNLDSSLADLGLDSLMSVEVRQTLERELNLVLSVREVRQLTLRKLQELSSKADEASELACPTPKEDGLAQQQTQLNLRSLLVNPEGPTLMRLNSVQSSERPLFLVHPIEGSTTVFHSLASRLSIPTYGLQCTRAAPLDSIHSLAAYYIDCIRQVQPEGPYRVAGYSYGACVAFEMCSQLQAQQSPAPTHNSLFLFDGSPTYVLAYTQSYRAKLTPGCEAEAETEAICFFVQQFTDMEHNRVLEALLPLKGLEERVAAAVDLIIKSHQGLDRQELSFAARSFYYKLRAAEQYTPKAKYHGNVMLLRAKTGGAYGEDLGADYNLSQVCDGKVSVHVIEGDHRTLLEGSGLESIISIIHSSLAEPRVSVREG
Sequence of Peroxisome proliferator-activated receptor gamma (Homo sapiens) (P37231 whole entry, looked up, the tested form may be a part): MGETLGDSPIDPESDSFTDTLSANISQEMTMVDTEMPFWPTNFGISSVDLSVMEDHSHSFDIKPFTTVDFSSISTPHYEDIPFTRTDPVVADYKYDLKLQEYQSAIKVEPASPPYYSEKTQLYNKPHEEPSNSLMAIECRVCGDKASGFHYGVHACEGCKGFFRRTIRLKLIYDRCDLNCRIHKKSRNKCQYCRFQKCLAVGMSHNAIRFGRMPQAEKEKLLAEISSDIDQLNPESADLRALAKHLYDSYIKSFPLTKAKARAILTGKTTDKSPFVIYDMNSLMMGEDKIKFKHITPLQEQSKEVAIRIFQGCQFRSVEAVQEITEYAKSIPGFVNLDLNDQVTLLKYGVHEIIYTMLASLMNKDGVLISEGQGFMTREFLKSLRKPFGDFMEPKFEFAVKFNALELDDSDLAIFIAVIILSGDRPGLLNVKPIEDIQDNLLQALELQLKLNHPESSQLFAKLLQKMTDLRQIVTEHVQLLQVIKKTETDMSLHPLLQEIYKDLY

With `O=c1c(-c2ccc(O)cc2)coc2cc(O)cc(O)c12`, the AC50 is 18.9 µM (active) and 20.5 µM (active) and 18.6 µM (active) in assay [1]; 29 µM (active) [middle of 4 runs] in assay [2]; 11.9 µM (active) in assay [6]; 14.1 µM (active) in [7]; 12.4 µM (active) in [9]; 4.44 µM (active) in assay [10]. Further, in assay [11], the AC50 was 12.4 µM (active). Also, the outcome in assay [1], in assay [2], in assay [3], in [4], in [5] and in [8] was inactive. For the same compound, the outcome in assay [12], in assay [13], in [14], in assay [15], in [16] and in assay [17] was inactive. The compound was classed as inactive in [18] and in assay [19].
`OCCO`: the compound was called inactive in assay [1], in assay [3], in assay [4], in assay [5], in assay [13] and in assay [14]. In addition, the compound was called inactive in [15], in [16], in [17], in [18] and in assay [19].
`CCN(CC)C(=O)c1cc(S(=O)(=O)Cc2ccccc2)c(N2CCC(c3ccccc3)CC2)cc1N(CC)CCN(C)C`: the AC50 in assay [1] is 4.38 µM (active); in assay [2], 4.48 µM (active); in assay [3], 4.48 µM (active); in assay [12], 30.3 µM (active); in [13], 4.87 µM (active); in [16], 30.2 µM (active). Moreover, the AC50 in assay [17] is 29.4 µM (active); in assay [18] it was 7.21 µM (active). Besides, the result in [4], in assay [5], in assay [14], in [20] and in assay [19] was inactive.
In the case of `CC/C(=C(/CC)c1ccc(O)cc1)c1ccc(O)cc1`, the outcome in assay [1], in assay [2], in [3], in assay [15] and in [18] was inactive. Besides, the AC50 was 50 µM (active) in assay [12]; 50 µM (active) in assay [13]; 91.7 µM (active) in [16]; 92.4 µM (active) in assay [17]; 50 µM (active) in assay [19].

Values taken from PubChem BioAssay (EPA / NIEHS).
